CYP2C19 inhib = blockers of cytochrome P450 2C19 activity – biochemical, luminescence, ADME assay, primary screen; AID 778, 2007; 96,000 tested, 21% active; inhibition, % at 5 µM; CYP2C19 Supersomes, luciferin-H EGE luminescence, 30 min;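 active means CYP2C19 inhibition above a set limit at 5 µM in the primary screen, cut at about 50% in these data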;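 further: plate controls were negative control wells for no effect and 2.5 mM tranylcypromine positive control for full effect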
CYP2C19 act = human CYP2C19 activators, primary screen, biochemical, luminescence. recombinant CYP2C19, luciferin-H EGE luminescence; hits give high values; 0 = fully inhibited enzyme, 1 = untreated enzyme. activation factor at 5 µM. 96,000 tested, under 10 active. AID 1025, 2008;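 active means activation factor of at least 2 at 5 µM in the primary screen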;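 further: 0 = wells with 2.5 mM tranylcypromine and 1 = vehicle-only wells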
CYP2C9 inh = blockers of cytochrome P450 2C9 activity – biochemical, luminescence, ADME assay, primary screen; CYP2C9 Supersomes, luciferin-H conversion; inhibition, % at 5 µM; 96,000 tested, 20% active; P11712;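 active means blocking of liver enzyme CYP2C9 beyond about 50% at 5 µM, limit read from the data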
Target sequence (P11712 whole entry, looked up): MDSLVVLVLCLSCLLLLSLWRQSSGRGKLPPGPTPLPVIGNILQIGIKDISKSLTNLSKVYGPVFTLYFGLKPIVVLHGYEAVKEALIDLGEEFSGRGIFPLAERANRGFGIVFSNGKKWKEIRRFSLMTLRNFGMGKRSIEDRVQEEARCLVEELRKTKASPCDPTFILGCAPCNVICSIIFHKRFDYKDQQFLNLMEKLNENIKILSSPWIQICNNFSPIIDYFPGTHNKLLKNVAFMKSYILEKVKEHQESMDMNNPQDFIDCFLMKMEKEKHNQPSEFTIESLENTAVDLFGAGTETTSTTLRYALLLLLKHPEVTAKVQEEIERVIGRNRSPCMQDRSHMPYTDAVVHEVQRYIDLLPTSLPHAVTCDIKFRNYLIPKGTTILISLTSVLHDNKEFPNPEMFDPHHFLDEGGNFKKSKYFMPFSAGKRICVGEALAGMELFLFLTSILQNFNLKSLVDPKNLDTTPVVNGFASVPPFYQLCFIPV
sEH inh = soluble epoxide hydrolase inhibitors, primary screen, biochemical, human sEH | Bifunctional epoxide hydrolase 2 (Homo sapiens), P34913 | recombinant human sEH enzymatic activity assay | inhibition, % at 2 µM | 91,000 tested, 0.34% active; in the data active means inhibition above about 80%
CYP2C9 act = human CYP2C9 activators, primary screen, biochemical, luminescence; Cytochrome P450 2C9 (Homo sapiens), P11712; recombinant CYP2C9, luciferin-H conversion; hits give high values; factor 1 = untreated enzyme, 0 = blocked; activation factor at 5 µM; 96,000 tested, 1.4% active; AID 1024, 2008;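 active means activation factor of 2 or more for CYP2C9 at a 5 µM dose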;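 further: 0 = sulfaphenazole-blocked wells and 1 = vehicle-only wells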
sEH act = soluble epoxide hydrolase activators, primary screen, biochemical, human sEH | activation, % at 2 µM | 91,000 tested, 0.04% active | purified human sEH enzymatic activity, activator screen | Bifunctional epoxide hydrolase 2 (Homo sapiens), P34913 | AID 717, 2007; in the data active means activation above about 37%
The depositor's hits bear a star; . = not tested or not shown. This is a sample that favours compounds with a hit; in the whole collection about 27% have one here.

SMILES	CYP2C19 inhib	CYP2C19 act	CYP2C9 inh	sEH inh	CYP2C9 act	sEH act
COc1ccc(CN(C(=O)CN2C(=O)COc3ccccc32)C2CCCC2)c(OC)c1	43.8	0.6	43.7	-1.4	0.6	1.6
COc1ccc(CNC(=O)c2ccc(NC(=O)CC3SC(N4CCCCC4)=NC3=O)cc2)cc1 (stereo not drawn)	3.3	1	23.8	24.2	0.8	-23.3
CCC(=O)c1ccc(OC(=O)c2ccc(Br)o2)cc1	.	.	.	-0.4	.	2.4
CCOC(=O)c1cnc(SCC(=O)Nc2ccc3c(c2)OCCO3)nc1N	37.5	0.6	69.3*	11.2	0.3	-12.7
Cc1ccccc1N(CC(=O)NC1CCCC1)C(=O)c1oc(C(C)(C)C)cc1C	14.7	0.9	4.1	-22.7	1	22.1
COc1ccc(C(=O)c2cn[nH]c2-c2cc(Cl)ccc2O)cc1	98.5*	0	92.4*	-0.2	0.1	-0.3
COc1ccccc1N1CCN(c2nc3c(C)cccn3c(=O)c2C=O)CC1	68.9*	0.3	-71.1	-16.2	1.7	17.1
Cc1cc(NC(=O)C2CC(c3ccc(F)cc3)=NO2)no1 (stereo not drawn)	42.8	0.6	23.3	-2.2	0.8	-0.5
N#C/C(=C\c1ccc[nH]1)Sc1nc2ccccc2s1	91.7*	0.1	77.3*	.	0.2	.
COc1ccc(C(=O)Nc2ccc(Cl)cc2C(=O)NCc2ccco2)cc1OC	28.7	0.7	62.7*	3.9	0.4	-5.1
CN(Cc1ccccc1)c1ncnc2ccc(Br)cc12	96.6*	0	83.9*	4.3	0.2	-4.8
CN(C)C/C(Cl)=C(\Cl)c1ccccc1	57.4*	0.4	27.0	2.9	0.7	-1.5
COc1ccc(Cc2nnc(NC(=O)c3ccco3)s2)cc1OC	3.8	1	19.2	9.1	0.8	-10.0
O=S(=O)(Nc1ccn(-c2ccccc2)n1)c1ccc(Br)cc1	72.0*	0.3	98.9*	-8.8	0	8.0
Cc1ccc(SCc2nc(-c3ccncc3)no2)cc1	98.7*	0	90.7*	-11.6	0.1	11.6
Cc1cc(C)c2nc(N3CCC(C(=O)N4CCN(C(=O)c5ccco5)CC4)CC3)sc2c1	52.1*	0.5	51.9*	-12.6	0.5	11.8
Cn1cc(SCC(=O)NCc2ccc3c(c2)OCO3)c2ccccc21	99.9*	0	68.6*	.	0.3	.
O=C1c2ccccc2C(=O)N1CCCn1c(=O)oc2ccccc21	38.6	0.6	-12.5	-4.7	1.1	8.8
O=C(O)c1ccc(Oc2cccc([N+](=O)[O-])c2)cc1C(=O)O	5.8	0.9	5.0	-16.1	0.9	13.3
COc1cccc2cc(-c3nc(-c4cccs4)cs3)c(=O)oc12	42.7	0.6	83.2*	5.3	0.2	-5.0
CCC1Oc2ccc(C)cc2N(CC(=O)N(Cc2ccncc2)Cc2ccco2)C1=O (stereo not drawn)	.	.	.	3.0	.	-2.6
CC(C)(C)c1ccc(C(=O)NNC(=O)C(=O)N2CCCCC2)cc1	-0.3	1	6.1	5.1	0.9	-2.3
c1ccc(Cn2cnc3ccccc32)cc1	.	.	.	0.2	.	-2.0
CCCc1[nH]c(=O)c(C#N)c2c1COC(C)(C)C2	66.1*	0.3	20.2	2.1	0.8	-4.3
CC1CCCC(NC(=O)C2CCCN2S(=O)(=O)c2cccc3nsnc23)C1C (stereo not drawn)	86.9*	0.1	56.7*	-10.1	0.4	7.3
SMILES	CYP2C19 inhib	CYP2C19 act	CYP2C9 inh	sEH inh	CYP2C9 act	sEH act
Cc1ccc(CC23CN4CCN(CC(C4)C2O)C3)c(C)c1 (stereo not drawn)	7.6	0.9	-3.6	11.4	1	-8.2
COc1ccc2cc(CN(CCCN3CCOCC3)Cc3nnnn3C3CCCCC3)c(=O)[nH]c2c1	38.8	0.6	7.3	0.4	0.9	0.0
Cc1cc(C)nc(NS(=O)(=O)c2ccc(Br)s2)c1	52.0*	0.5	15.8	-1.5	0.8	3.3
CC(C)(C)c1nnc2sc(SCCN3C(=O)c4ccccc4C3=O)nn2c1=O	21.9	0.8	46.7	-13.7	0.5	13.1
CCc1ccccc1NC(=O)c1ccc(F)c(S(=O)(=O)N2CCC(C(N)=O)CC2)c1	-0.9	1	45.9	.	0.5	.
CN(C)c1nc(N2CCN(c3ccc(F)cc3)CC2)c(C#N)c(=O)o1	81.7*	0.2	-118.8	4.4	2.2*	-4.8
Fc1ccc(CNc2ncnc3c2cnn3-c2ccccc2)cc1	19.4	0.8	58.3*	6.3	0.4	-4.0
CCOc1cc(CN2CCN(C(=O)c3ccco3)CC2)ccc1OC	2.8	1	-14.0	.	1.1	.
O=C(C1CC1c1ccccc1)N1CCN(c2cccc(Cl)c2)CC1 (stereo not drawn)	59.5*	0.4	46.7	10.4	0.5	-7.7
COc1nc(OCCNC(=O)Nc2ccccc2)nc(N(C)C)n1	70.9*	0.3	46.5	5.2	0.5	-4.2
CCOc1ccccc1NC(=O)c1ccc(Cl)c(NC(=O)CC(c2ccccc2)c2ccccc2)c1	50.7*	0.5	79.8*	-3.5	0.2	7.0
Cc1cccc(C)c1NC(=S)N/N=C/c1ccc(OCCC(C)C)cc1	15.5	0.8	61.7*	-5.3	0.4	6.1
Cn1c(=O)n(C)c2cc(S(=O)(=O)Nc3ccccc3O)ccc21	82.9*	0.2	58.6*	-4.1	0.4	6.1
COC(=O)c1ccccc1NC(=O)c1cc(OC)cc(OC)c1	16.7	0.8	-19.4	-4.9	1.2	6.6
CCOc1ccc(-c2nnc3sc(-c4ccccc4OC)nn23)cc1	.	.	.	-14.1	.	14.0
COc1cc(SC)ccc1C(=O)Nc1ccccc1	-37.4	1.4	-25.1	6.4	1.3	-9.1
O=C(CCSCCC(=O)NCc1cccs1)NCc1cccs1	35.4	0.6	62.5*	.	0.4	.
Cc1ccc(C(=O)CSc2nnc(-c3ccco3)n2Cc2ccccc2)cc1	58.0*	0.4	61.6*	-1.7	0.4	1.8
Cc1ccc(OCc2nc(-c3ccccn3)no2)cc1	40.9	0.6	31.7	-9.6	0.7	5.0
O=C(Nc1cc(Cl)ccn1)C1CCN(S(=O)(=O)c2cccs2)CC1	33.5	0.7	-10.3	11.1	1.1	-13.7

Bioassay records (PubChem)
